Laboratory results published in PubChem BioAssay (NCATS).
Inconclusive results are not listed. The source made the active and inactive calls. Unless noted, the call rests on the fitted dose curve; in most records, active means well fitted curve in the direction sought with a large enough effect; inconclusive means small, poorly fitted or top-dose-only effect, or another doubt; inactive means no such curve, though single readings can be large; an effect the other way counts as inactive or inconclusive.

Assays:
[1] = qHTS assay for measurement of the activity of small molecule inhibitors on Zika virus induced Caspase-3 activity in human iPSC derived neural progenitor cells (hNPCs) (AID 1224857); details: hNPCs ZIKV-induced caspase-3/7, Caspase-Glo luminescence, 6 h; series mostly up to 45.7 µM; further: nearly all actives have a fitted effect of over 65% in size; further: potency means the concentration at half of the fitted maximal effect; on activity change, negative = inhibition: % of control where 0% means no effect
In short: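 Human iPSC-derived neural progenitor cells pretreated 1 hr with compounds, then infected with Zika virus (2 FFU/cell) for 6 hours at 37 C. Caspase-3/7 measured by Caspase-Glo luminescence; % inhibition calculated from induction scaled to uninfected (0%) and infected (100%) wells.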

[2] = qHTS assay for measurement of the activity of small molecule inhibitors on Zika virus induced Caspase-3 activity in human astrocytoma cells (AID 1224859); details: SNB-19 ZIKV-induced caspase-3/7, luminescence, 6 h; series mostly up to 45.7 µM;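 further: plate controls were ZIKV-infected untreated cells for no effect and uninfected cells for full effect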
In short: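 SNB-19 astrocytoma cells, 250/well, pretreated 1 h with compounds, then Zika virus at 2 FFU/cell for 6 h at 37 C; Caspase-Glo 3/7 luminescence after 30 min; percent inhibition normalised to uninfected and infected controls.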

[3] = qHTS assay to identify small molecule inhibitors of chordoma cells - UCH-1 (AID 1259355); details: UCH-1 chordoma viability, CellTiter-Glo, 48 h, combination, with auranofin plus four topoisomerase inhibitors; series mostly up to 46.1 µM; further: nearly all actives have a fitted effect of over 55% in size; further: potency means the concentration at half of the fitted maximal effect
In short: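 Seed 800 cells per well; incubate overnight at 37 C, 5% CO2. Add test compounds (15 concentrations), then the auranofin–topoisomerase-agent combination. Incubate 48hr, add CellTiter-Glo, wait 30min, read luminescence.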

[4] = qHTS assay to identify small molecule inhibitors of chordoma cells - UCH-2 (AID 1259356); details: UCH-2 chordoma viability, CellTiter-Glo ATP luminescence, 48 h; series mostly up to 46.1 µM; further: potency means the concentration at half of the fitted maximal effect; on activity change, negative = inhibition: on the % scale 0 is the no-effect control and ±100 the full control effect
[5] = P-glycoprotein substrates identified in KB-8-5-11 adenocarcinoma cell line, qHTS therapeutic library screen (AID 1346987); details: KB-8-5-11 (P-gp overexpressing) viability, CellTiter-Glo, 72 h; series mostly up to 44.5 µM; further: nearly all actives have a fitted effect of over 65% in size; further: potency means the concentration at half of the fitted maximal effect
In short: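 Steps: plate 500 KB-8-5-11 cells/well in DMEM + 10% FCS (colchicine removed); pin compounds in dose-response; incubate 72 h, 37 degree C, 5% CO2; add CellTiter-Glo, 5 min; read luminescence.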

[6] = qHTS profiling of the MIPE4 collection as inhibitors of Plasmodium falciparum (DD2) proliferation (AID 743345; call rule not given here); details: P. falciparum Dd2 in erythrocytes, SYBR Green DNA, 72 h; at 28.5 µM (top of the series)
In short: (§1)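 Erythrocytes infected with P. falciparum (0.3% parasitemia, 2.5% hematocrit) incubated with compounds 72 h at 37 C, 5% CO2. Lysis with saponin/Triton buffer containing SYBR Green I, overnight at room temperature in the dark; DNA fluorescence (485/535 nm) normalised to 0.29 uM artemisinin and DMSO.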

[7] = qHTS profiling of the MIPE4 collection as inhibitors of Plasmodium falciparum (DD2) proliferation (Rep 2) (AID 743346; call rule not given here); details: P. falciparum Dd2 in erythrocytes, SYBR Green DNA, 72 h; at 28.5 µM (top of the series)
In short: as §1

[8] = qHTS profiling of the MIPE4 collection as inhibitors of Plasmodium falciparum (HB3) proliferation (AID 743347; call rule not given here;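 further: plate controls were DMSO vehicle wells for no effect and artemisinin wells for full effect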); details: P. falciparum HB3 in erythrocytes, SYBR Green DNA, 72 h; at 28.5 µM (top of the series)
In short: as §1

[9] = Natriuretic polypeptide receptor (hNpr1) antagonism - Pilot counterscreen GloSensor control cell line (AID 1347045; calls by dose curve; further: on the % scale 0 is the no-effect control and ±100 the full control effect); details: HEK293 cGMP GloSensor cells, SNP-stimulated luminescence, 20 min; series mostly up to 38.3 µM
In short: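 Luminescence was read before and 20 min after adding 50 uM SNP, which stimulates soluble guanylyl cyclase. The HEK293 cells expressing the GloSensor cGMP sensor had been preloaded with 2% reagent for 2 h and treated with compound.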

C/C=C/C=N/NC(=O)c1ccncc1
inactive: Potency [1] | outcome [2] | Potency [3] | Potency [4] | Potency [5]

C=C[C@H]1CN2CC[C@H]1C[C@@H]2[C@@H](O)c1ccnc2ccc(OC)cc12
inactive: Potency [1] | outcome [2] | Potency [3] | Potency [4] | Potency [5]

NS(=O)(=O)Cc1noc2ccccc12
106%: growth, % of control [8]
74.3%: parasite growth, % of control (lower = inhibition) [7]
inactive: Potency [1] | outcome [2] | Potency [3] | Potency [4] | Potency [5]
99.5%: parasite growth remaining, % of DMSO control (lower = more inhibition) [6]

C[C@@H](O)[C@H]1C(=O)N2C(C(=O)O)=C(S[C@@H]3CN[C@H](CNS(N)(=O)=O)C3)[C@H](C)[C@H]12
inactive: Potency [1] | outcome [2] | Potency [3] | Potency [4] | Potency [5]

COc1cc(C(=O)N2CCCCCCC2)cc(OC)c1OC
inactive: Potency [1] | outcome [2] | Potency [3] | Potency [4] | Potency [5]

O=C(Nc1ccccc1)OCC(CN1CCCCC1)OC(=O)Nc1ccccc1 (stereo not given)
inactive: Potency [1] | Potency [3] | Potency [4]

C#C[C@]1(OC(C)=O)CC[C@H]2[C@@H]3CCC4=C/C(=N/O)CC[C@@H]4[C@H]3CC[C@@]21CC
inactive: Potency [1] | outcome [2] | Potency [3] | Potency [4]
active: Potency [5] 6.51 µM

CCN[C@@H]1C[C@H](N)[C@@H](OC2OC(CN)=CCC2N)[C@H](O)[C@H]1O[C@H]1OC[C@](C)(O)[C@H](NC)[C@H]1O (stereo not given in full)
inactive: activity change, negative = inhibition [1] 22% [at 0.568 µM] | activity change, negative = inhibition [2] 15.8% [at 0.568 µM] | Potency [3] | Potency [4] | Potency [5]

NS(=O)(=O)c1ccc(Cl)c(S(N)(=O)=O)c1
inactive: Potency [1] | outcome [2] | Potency [3] | Potency [4] | Potency [5]

C=C[C@H]1CN2CC[C@H]1C[C@H]2[C@H](O)c1ccnc2ccc(OC)cc12
inactive: Potency [1] | outcome [2] | Potency [3] | Potency [4] | Potency [5]

N=C(N)N1CCc2ccccc2C1
inactive: activity change, negative = inhibition [1] -12.7% [at 4.53 µM] | activity change, negative = inhibition [2] -0.144% [at 4.53 µM] | Potency [3] | Potency [4] | Potency [5]

CC(C)(C)NC[C@H](O)COc1nsnc1N1CCOCC1
inactive: Potency [1] | outcome [2] | Potency [3] | Potency [4] | Potency [5] | outcome [9]

CN=C(N)NCCC[C@H](N)C(=O)O
inactive: Potency [1] | outcome [2] | Potency [3] | Potency [4] | Potency [5] | outcome [9]

FC1(F)C(F)(F)C(F)(F)C2(F)C(F)(F)C(F)(F)C(F)(F)C(F)(F)C2(F)C1(F)F (stereo not given)
inactive: Potency [1] | outcome [2] | Potency [3] | Potency [4] | Potency [5]

CCCCOC(=O)CC(CC(=O)OCCCC)(OC(C)=O)C(=O)OCCCC
inactive: Potency [1] | Potency [3] | Potency [4]

CCc1cc(Cl)c(OC)c(C(=O)NC[C@@H]2CCCN2CC)c1O
inactive: Potency [1] | outcome [2] | Potency [3] | Potency [4] | Potency [5]

NCc1ccccc1Sc1ccccc1CO
inactive: Potency [1] | outcome [2] | Potency [3] | Potency [4] | Potency [5]

COc1cc(O)c(C(=O)c2ccccc2)cc1S(=O)(=O)O
inactive: Potency [1] | outcome [2] | Potency [3] | Potency [4] | Potency [5]

CCN(CC)CCOc1ccccc1C(=O)CCc1ccccc1
inactive: Potency [1] | Potency [3] | Potency [4]

Cc1ncc(CO)c(C=O)c1O
inactive: Potency [1] | outcome [2] | Potency [3] | Potency [4] | Potency [5]

COc1cc(C)nc(-n2nc(C)cc2OC)n1
inactive: Potency [1] | outcome [2] | Potency [3] | Potency [4] | Potency [5]

CCN1CCN(C(=O)N[C@@H](C(=O)N[C@@H]2C(=O)N3C(C(=O)O)=C(CSc4nnnn4C)CS[C@H]23)c2ccc(O)cc2)C(=O)C1=O
inactive: Potency [1] | outcome [2] | Potency [3] | Potency [4] | Potency [5]

CCC(Cc1c(I)cc(I)c(N)c1I)C(=O)O (stereo not given)
inactive: Potency [1] | outcome [2] | Potency [3] | Potency [4] | Potency [5]

CCOc1ccc(NC(C)=O)cc1
inactive: Potency [1] | outcome [2] | Potency [3] | Potency [4] | Potency [5]

CN1CCC(OC(c2ccccc2)c2ccccc2)CC1
inactive: Potency [1] | outcome [2] | Potency [3] | Potency [4] | Potency [5]

CC1(COc2ccc(CC3SC(=O)NC3=O)cc2)CCCCC1 (stereo not given)
inactive: Potency [1] | outcome [2] | Potency [3] | Potency [4] | Potency [5]

NC(N)=NN=C(/C=C/c1ccc([N+](=O)[O-])o1)/C=C/c1ccc([N+](=O)[O-])o1
active: Potency [1] 31.6 µM | Potency [3] 10 µM | Potency [4] 16.4 µM | Potency [5] 4.61 µM
inactive: outcome [2]

C[C@H]1O[C@@H](O[C@H]2CC[C@@]3(C)[C@H](CC[C@@H]4[C@@H]3C[C@@H](O)[C@]3(C)[C@@H](C5=CC(=O)OC5)CC[C@]43O)C2)C[C@H](O)[C@@H]1O[C@H]1C[C@H](O)[C@H](O[C@H]2C[C@H](O)[C@H](O[C@@H]3O[C@H](CO)[C@@H](O)[C@H](O)[C@H]3O)[C@@H](C)O2)[C@@H](C)O1
inactive: Potency [1]
active: Potency [3] 0.708 µM | Potency [4] 0.58 µM | Potency [5] 0.651 µM

CCCCCCCCCCCCCC[N+](C)(C)Cc1ccccc1
inactive: Potency [1] | Potency [3] | Potency [4] | Potency [5]

NC1CCN(c2nc3c(cc2F)c(=O)c(C(=O)O)cn3-c2ccc(F)cc2F)C1 (stereo not given)
inactive: Potency [1] | Potency [3] | Potency [4] | Potency [5]

O=C(O)CCc1nc2ccccc2[nH]1
inactive: Potency [1] | Potency [3] | Potency [4] | Potency [5]

COc1cc(N)c(Cl)cc1C(=O)NC1CCN(Cc2ccccc2)CC1
inactive: Potency [1] | Potency [3] | Potency [4]

CN1CCN(C2=Nc3cc(F)ccc3Cc3ccccc32)CC1
inactive: Potency [1] | Potency [3] | Potency [4]

CN(Cc1ccc(C(C)(C)C)cc1)Cc1cccc2ccccc12
inactive: Potency [1] | Potency [3] | Potency [4] | Potency [5]

NS(=O)(=O)c1cc2c(cc1Cl)NC(CC1CCCC1)NS2(=O)=O (stereo not given)
inactive: Potency [1] | Potency [3] | Potency [4] | Potency [5]

CCC(C(=O)OCCOCCN(CC)CC)c1ccccc1 (stereo not given)
inactive: Potency [1] | Potency [3] | Potency [4] | Potency [5]

COc1cc(C(=O)NCc2ccc(OCCN(C)C)cc2)cc(OC)c1OC
inactive: Potency [1] | Potency [3] | Potency [4] | Potency [5]

O=C1C(=O)c2ccccc2C(O)=C1C1CCC(c2ccc(Cl)cc2)CC1 (stereo not given)
18.4%: parasite growth, % of control (lower = inhibition) [7]
5.96%: growth, % of control [8]
9.71%: parasite growth remaining, % of DMSO control (lower = more inhibition) [6]
inactive: Potency [1] | Potency [3] | Potency [4]

CC(=O)NC(=O)c1ccccc1O
inactive: Potency [1] | Potency [3] | Potency [4] | Potency [5]

O=C(O)C1(C(=O)O)CCC1.[NH2-].[NH2-].[Pt+2]
inactive: Potency [1] | Potency [3] | Potency [4] | Potency [5]

Cc1cccc(C)c1NC(=O)c1ccccc1C(=O)O
inactive: Potency [1] | Potency [3] | Potency [4] | Potency [5]

C=CCN1CCc2nc(N)sc2CC1
inactive: Potency [1] | Potency [3] | Potency [4] | Potency [5]

COc1ccc(C(=O)c2ccccc2)c(O)c1
inactive: Potency [1] | Potency [3] | Potency [4] | Potency [5]

CNCCc1ccccn1
inactive: Potency [1] | Potency [3] | Potency [4] | Potency [5]

O=C(Nc1cccc(C2=NCCN2)c1)Nc1cccc(C2=NCCN2)c1
inactive: Potency [1] | Potency [3] | Potency [4] | Potency [5]

C[N+]1(C)CCC(=C(c2ccccc2)c2ccccc2)CC1
inactive: Potency [1] | Potency [3] | Potency [4] | Potency [5]

COc1ccc(S(=O)(=O)N2c3ccc(Cl)cc3[C@@](O)(c3ccccc3Cl)[C@H]2C(=O)N2CCC[C@@H]2C(N)=O)cc1OC
inactive: Potency [1] | Potency [3] | Potency [4] | Potency [5]

O=C(NCCc1c[nH]c2ccccc12)c1cccnc1
inactive: Potency [1] | Potency [3] | Potency [4] | Potency [5]

O=C1OC(CN2CCOCC2)CN1/N=C/c1ccc([N+](=O)[O-])o1 (stereo not given)
inactive: Potency [1] | Potency [3] | Potency [4] | Potency [5]

O=[N+]([O-])c1ccc(/C=N\O)o1
inactive: Potency [1] | Potency [3] | Potency [4]
